{"source": "the supplement of paper PMC7156485", "note": "Where a name gives a salt, the structure may show the parent alone. Unmarked numbers belong to inactive results.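 Further: TDF is a line of transformed human dermal fibroblasts of mesenchymal origin.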"}
{"tested_on": "HCC1569", "assay": "H1.0 immunofluorescence intensity relative to DMSO (% of DMSO); higher = stronger H1.0 induction, active = 140 or more", "details": "concentration: 10 µM; 24 h", "in_short": "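Treatment: HCC1569 and TDF cells, 800 per well in 384-well plates with RPMI and 10% FBS, were given compounds at 10 µM for 24 h at 37 °C, in triplicate. Readout: after 3.7% formaldehyde fixation, cells were stained with a rabbit anti-H1.0 antibody, an AlexaFluor 647 secondary and DAPI. Reported values are H1.0 nuclear intensity or cell number as percent of the plate control, taken as the median of replicates, with positional smoothing for HCC1569.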"}
{"smiles": "NC(=O)c1ccc2nc(-c3ccc(Oc4ccc(Cl)cc4)cc3)[nH]c2c1", "note": "[Chk2 Inhibitor II]", "H1.0 immunofluorescence intensity": 132}
{"smiles": "CC1(C)CCC(C)(C)c2cc(C3(c4ccc(C(=O)O)cc4)OCCO3)ccc21", "H1.0 immunofluorescence intensity": 92.2}
{"smiles": "COc1cc2ncnc(Nc3ccc(O)c(Br)c3)c2cc1OC", "note": "[JAK3 Inhibitor II]", "H1.0 immunofluorescence intensity": 127}
{"smiles": "COc1ccc(C(=O)/C(Cc2cc(OC)c(OC)c(OC)c2)=C(\\C(=O)[O-])c2ccc3c(c2)OCO3)cc1.[Na+]", "H1.0 immunofluorescence intensity": 103}
{"smiles": "CC(C)(C)NCC(O)COc1nsnc1N1CCOCC1", "note": "(stereo not drawn) [S(-)-Timolol maleate]", "H1.0 immunofluorescence intensity": 110}
{"smiles": "C=C1C(=O)C23C(O)C1CCC2C12COC3(O)C(O)C1C(C)(C)CCC2O", "note": "(stereo not given) [Rubescensin A]", "H1.0 immunofluorescence intensity": 100}
{"smiles": "CCCN1CCCC[C@H]1C(=O)Nc1c(C)cccc1C.Cl.O", "H1.0 immunofluorescence intensity": 113}
{"smiles": "S=C(Nc1ccccc1)Nc1nccs1", "note": "[1-Phenyl-3-(2-thiazolyl)-2-thiourea]", "H1.0 immunofluorescence intensity": 102}
{"smiles": "NC(=NCc1ccccc1)NC(=O)c1nc(Cl)c(N)nc1N", "note": "[Benzamil]", "H1.0 immunofluorescence intensity": 112}
{"smiles": "CCCCCC=CCC1OC1CC=CCC=CCCCC(=O)O", "note": "(stereo not given) [11,12-Epoxyeicosatrienoic acid]", "H1.0 immunofluorescence intensity": 97.7}
{"smiles": "COc1ccc(-c2cc(=O)c3c(O)cc(O)cc3o2)cc1O", "note": "[Diosmetine]", "H1.0 immunofluorescence intensity": 114}
{"smiles": "CCCS(=O)(=O)Nc1ccc(F)c(C(=O)c2c[nH]c3ncc(Cl)cc23)c1F", "H1.0 immunofluorescence intensity": 111}
{"smiles": "C[C@H](CCC(=O)O)[C@H]1CC[C@H]2[C@@H]3C[C@H](O)[C@@H]4C[C@H](O)CC[C@]4(C)[C@H]3CC[C@]12C", "note": "[(3alpha,5beta,6alpha)-3,6-dihydroxycholan-24-oic acid]", "H1.0 immunofluorescence intensity": 106}
{"smiles": "Cc1ccc(OCCSc2ncccn2)c(Br)c1", "note": "[2-{[2-(2-bromo-4-methylphenoxy)ethyl]sulfanyl}pyrimidine]", "H1.0 immunofluorescence intensity": 107}
{"smiles": "O=C1NC(=O)C(c2cn(CCCO)c3ncccc23)=C1c1cnccn1", "note": "[GSK-3b Inhibitor XI]", "H1.0 immunofluorescence intensity": 116}
{"smiles": "CC(C)c1ccc2oc3nc(N)c(C(=O)O)cc3c(=O)c2c1", "H1.0 immunofluorescence intensity": 92.5}
{"smiles": "Cc1cncc2cccc(S(=O)(=O)N3CCCN(C(=O)CN)CC3C)c12.Cl.Cl.O", "note": "(stereo not given) [Rho Kinase Inhibitor IV]", "H1.0 immunofluorescence intensity": 131}
{"smiles": "CC(NC(=O)C(C#N)=Cc1ccc(O)c(O)c1)c1ccccc1", "note": "(stereo not given) [Tyrphostin AG 835]", "H1.0 immunofluorescence intensity": 114}
{"smiles": "COc1ccc(/C=C\\c2cc(OC)c(OC)c(OC)c2)cc1O", "note": "[2-methoxy-5-[(Z)-2-(3,4,5-trimethoxyphenyl)ethenyl]phenol]", "H1.0 immunofluorescence intensity": "162 (active)"}
{"smiles": "C=CC(C)(O)CCC1C(=C)CCC2C(C)(C)CCCC12C", "note": "(stereo not given) [Manool]", "H1.0 immunofluorescence intensity": 90.8}
{"smiles": "CCCCCCCCCCCCCCC(F)C(=O)O", "note": "(stereo not given) [2-Fluoropalmitic acid]", "H1.0 immunofluorescence intensity": 104}
{"smiles": "CC(=O)OCC[N+](C)(C)C", "note": "[Acetylcholine]", "H1.0 immunofluorescence intensity": 100}
{"smiles": "COc1cc(Oc2ccnc3cc(OC)c(OC)cc23)ccc1NC(=O)NC(C)c1nccs1", "note": "(stereo not given)", "H1.0 immunofluorescence intensity": 124}
{"smiles": "CCOC(=O)c1ncn2c1CN(C)C(=O)c1cc(F)ccc1-2", "note": "[Flumazenil]", "H1.0 immunofluorescence intensity": 93.6}
{"smiles": "COC1C=COC2(C)Oc3c(C)c(O)c4c(O)c(cc(O)c4c3C2=O)NC(=O)C(C)=CC=CC(C)C(O)C(C)C(O)C(C)C(OC(C)=O)C1C", "note": "(stereo not given)", "H1.0 immunofluorescence intensity": 103}
{"smiles": "COc1c2c(nc3ccccc13)OC(C(C)(O)CO)C2", "note": "(stereo not given) [Dubinidine]", "H1.0 immunofluorescence intensity": 106}
{"smiles": "O=c1cc(-c2ccc(O)c(O)c2)oc2cc(O)c(C3OC(CO)C(O)C(O)C3O)c(O)c12", "note": "(stereo not given) [Homoorientin]", "H1.0 immunofluorescence intensity": 90.4}
{"smiles": "CCCn1c(=O)c2[nH]c(-c3ccc(OCC(=O)NCCN)cc3)nc2n(CCC)c1=O", "note": "[Xanthine amine congener]", "H1.0 immunofluorescence intensity": 110}
{"smiles": "O=C1c2ccccc2-n2c1nc1ccccc1c2=O", "note": "[Tryptanthrin]", "H1.0 immunofluorescence intensity": 93.6}
{"smiles": "Cl.Cl.OCCN1CCN(CCCN2c3ccccc3Sc3ccc(C(F)(F)F)cc32)CC1", "note": "[Fluphenazine.2HCl]", "H1.0 immunofluorescence intensity": 116}
{"smiles": "Cl.Cl.O=S(=O)(NCCNCC=Cc1ccc(Br)cc1)c1cccc2cnccc12", "note": "[H-89, Dihydrochloride]", "H1.0 immunofluorescence intensity": 129}
{"smiles": "COc1ccc(-c2coc3cc(O)ccc3c2=O)cc1", "note": "[Formononetin]", "H1.0 immunofluorescence intensity": 80.9}
{"smiles": "Nn1nnc2ccccc21", "note": "[1-Aminobenzotriazole]", "H1.0 immunofluorescence intensity": 85.9}
{"smiles": "CC(=O)c1ccc(S(=O)(=O)NC(=O)NC2CCCCC2)cc1", "note": "[Acetohexamide]", "H1.0 immunofluorescence intensity": 109}
{"smiles": "C[C@@H](Nc1ncnc2[nH]c(-c3ccc(O)cc3)cc12)c1ccccc1", "H1.0 immunofluorescence intensity": 139}
{"smiles": "CCCCCC(O)CCC1C(O)CC(=O)C1CCCCCCC(=O)O", "note": "(stereo not given) [13,14-Dihydro-prostaglandin E1]", "H1.0 immunofluorescence intensity": 103}
{"smiles": "CN(C)CCN(Cc1cccs1)c1ccccn1.Cl", "note": "[Methapyrilene hydrochloride]", "H1.0 immunofluorescence intensity": 92.7}
{"smiles": "Cn1c(=O)c(-c2c(Cl)cccc2Cl)cc2cnc(Nc3cccc(C(=O)O)c3)nc21", "H1.0 immunofluorescence intensity": "156 (active)"}
{"smiles": "CC(C)(C)OC(=O)CN(Cc1ccc(Cl)cc1)Cc1ccc([N+](=O)[O-])s1", "H1.0 immunofluorescence intensity": 99}
{"smiles": "C[N+](C)(C)CCOC(N)=O.[Cl-]", "note": "[Carbachol]", "H1.0 immunofluorescence intensity": 96.9}
